Where “and” joins values, the source holds several entries; their conditions need not be identical. Equal entries are not always repeated. Records with an inconclusive call do not appear. A structure can be active in one record and inactive in another. Calls of active or inactive are those of the source. The call rests on the fitted dose curve; in most records, active means well fitted curve in the direction sought with a large enough effect in the repeat runs; inconclusive means weak or mixed curves; inactive means no such curve, though single readings can be large; an effect the other way counts as inactive or inconclusive.
Key:
[1] = qHTS RealTime-Glo MT Cell Viability Assay in HepG2 cells - 40 hour (AID 1224870); further: nearly all actives have a fitted effect of over 50% in size
Procedure, shortened: (§1)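 HepG2 cells (600/well) mixed with RealTime-Glo MT reagent, settled 5 h at 37 C/5% CO2 before compound addition. Nonlytic NanoLuc luminescence from viable-cell prosubstrate reduction read repeatedly during 40 h treatment at 37 C.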

[2] = A CellTox Green Cytotoxicity Assay to monitor cytotoxicity in HEK293 cells - 40 hour (AID 1224871); further: nearly all actives have a fitted effect of over 45% in size; further: potency means the concentration at half of the fitted maximal effect
Procedure, shortened: (§2)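 Fluorescence intensity, read at 0, 8, 16, 24, 32 and 40 h of compound treatment, reflected dye binding to DNA of dead HEK293 cells; compounds (23 nL, DMSO) were added 5 h after plating cells with reagent.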

[3] = qHTS RealTime-Glo MT Cell Viability Assay in HEK293 cells - 40 hour (AID 1224874); details: RealTime-Glo luminescence; max response: stronger effect = lower value; further: nearly all actives have a fitted effect of over 50% in size; further: potency means the concentration at half of the fitted maximal effect
Procedure, shortened: (§3)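 Viable HEK293 cells reduce a cell-permeant prosubstrate; the product diffuses out and is consumed by NanoLuc in the medium to give light. Compounds went in after a 5 h incubation and plates were read over the treatment course.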

[4] = A CellTox Green Cytotoxicity Assay to monitor cytotoxicity in HEK293 cells - 24 hour (AID 1224875); further: series mostly up to about 77 µM; nearly all actives have a fitted effect of over 45% in size
Procedure, shortened: as §2

[5] = A CellTox Green Cytotoxicity Assay to monitor cytotoxicity in HepG2 cells - 16 hour (AID 1224876); further: nearly all actives have a fitted effect of over 45% in size; further: potency means the concentration at half of the fitted maximal effect
Procedure, shortened: (§4)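 Using 1536-well format, dye-containing HepG2 suspension was seeded, allowed 5 h at 37 C/5% CO2, dosed by pintool with compounds, positive and negative controls, and imaged for fluorescence across 40 h.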

[6] = qHTS RealTime-Glo MT Cell Viability Assay in HepG2 cells - 32 hour (AID 1224877); further: nearly all actives have a fitted effect of over 55% in size
Procedure, shortened: (§5)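 Cells + NanoLuc/prosubstrate dispensed (600 cells/well) → 5 h at 37 C/5% CO2 → compounds in DMSO transferred → 40 h incubation at 37 C, luminescence read at 0, 8, 16, 24, 32, 40 h.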

[7] = A CellTox Green Cytotoxicity Assay to monitor cytotoxicity in HepG2 cells - 24 hour (AID 1224878); further: nearly all actives have a fitted effect of over 45% in size; further: potency means the concentration at half of the fitted maximal effect
Procedure, shortened: as §4

[8] = A CellTox Green Cytotoxicity Assay to monitor cytotoxicity in HepG2 cells - 40 hour (AID 1224879); further: nearly all actives have a fitted effect of over 40% in size; further: potency means the concentration at half of the fitted maximal effect
Procedure, shortened: as §4

[9] = qHTS RealTime-Glo MT Cell Viability Assay in HEK293 cells - 0 hour (AID 1224880)
Procedure, shortened: as §3

[10] = A CellTox Green Cytotoxicity Assay to monitor cytotoxicity in HEK293 cells - 32 hour (AID 1224881); further: nearly all actives have a fitted effect of over 40% in size; further: potency means the concentration at half of the fitted maximal effect
Procedure, shortened: as §2

[11] = A CellTox Green Cytotoxicity Assay to monitor cytotoxicity in HepG2 cells - 0 hour (AID 1224882); further: nearly all actives have a fitted effect of over 35% in size; further: potency means the concentration at half of the fitted maximal effect
Procedure, shortened: as §4

[12] = A CellTox Green Cytotoxicity Assay to monitor cytotoxicity in HepG2 cells - 32 hour (AID 1224883); further: nearly all actives have a fitted effect of over 50% in size; further: potency means the concentration at half of the fitted maximal effect
Procedure, shortened: as §4

[13] = A CellTox Green Cytotoxicity Assay to monitor cytotoxicity in HEK293 cells - 8 hour (AID 1224884); further: nearly all actives have a fitted effect of over 35% in size; further: potency means the concentration at half of the fitted maximal effect
Procedure, shortened: as §2

[14] = qHTS RealTime-Glo MT Cell Viability Assay in HepG2 cells - 16 hour (AID 1224885); further: nearly all actives have a fitted effect of over 50% in size
Procedure, shortened: as §5

[15] = qHTS RealTime-Glo MT Cell Viability Assay in HEK293 cells - 24 hour (AID 1224886); further: nearly all actives have a fitted effect of over 50% in size; further: potency means the concentration at half of the fitted maximal effect
Procedure, shortened: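 Tox21 10K qHTS, HEK293, 600 cells/well, RealTime-Glo reagent co-dispensed with cells; 5 h preincubation, compound by pintool, 37 C, luminescence at 0–40 h.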

[16] = qHTS RealTime-Glo MT Cell Viability Assay in HEK293 cells - 8 hour (AID 1224887)
Procedure, shortened: as §3

[17] = A CellTox Green Cytotoxicity Assay to monitor cytotoxicity in HEK293 cells - 16 hour (AID 1224888); further: nearly all actives have a fitted effect of over 35% in size
Procedure, shortened: as §2

[18] = qHTS RealTime-Glo MT Cell Viability Assay in HepG2 cells - 0 hour (AID 1224889); further: nearly all actives have a fitted effect of over 50% in size
Procedure, shortened: as §5

[19] = qHTS RealTime-Glo MT Cell Viability Assay in HepG2 cells - 8 hour (AID 1224873); further: nearly all actives have a fitted effect of over 55% in size
Procedure, shortened: as §1
On the % scale 0 is the no-effect control and ±100 the full control effect.

Cc1ccc(C(=O)c2cc(O)c(O)c([N+](=O)[O-])c2)cc1
inactive: Potency [1] | Potency [2] | Potency [4] | Potency [5] | Potency [6] | Potency [7] | Potency [9] | Potency [10] | Potency [11] | Potency [12] | Potency [13] | Potency [14] | Potency [15] | Potency [16] | Potency [17] | Potency [18]
49 µM (active) and inactive: Potency [8]
active: Potency [3] 49 µM

CN1C(C(=O)Nc2ccccn2)=C(O)c2ccccc2S1(=O)=O
inactive: Potency [1] | Potency [2] | Potency [19] | Potency [4] | Potency [5] | Potency [6] | Potency [7] | Potency [8] | Potency [9] | Potency [10] | Potency [11] | Potency [12] | Potency [13] | Potency [14] | Potency [15] | Potency [16] | Potency [17] | Potency [18]

C#C[C@]1(O)CC[C@H]2[C@@H]3CCC4=Cc5oncc5C[C@]4(C)[C@H]3CC[C@@]21C
inactive: Potency [4] | Potency [5] | Potency [7] | Potency [8] | Potency [11] | Potency [12] | Potency [13] | Potency [17]
active: Potency [2] 49 µM | Potency [10] 49 µM

CCC(C)OC(=O)c1ccc(O)cc1 (stereo not given)
inactive: Potency [1] | Potency [2] | Potency [19] | Potency [4] | Potency [6] | Potency [9] | Potency [10] | Potency [11] | Potency [13] | Potency [14] | Potency [16] | Potency [17] | Potency [18]

CC1=CC2C3CC(C=C3C)C2C1 (stereo not given)
inactive and 27.5 µM (active): Potency [7] | Potency [11]
inactive and 43.6 µM (active): Potency [13]
inactive and 38.9 µM (active): Potency [2] | Potency [8] | Potency [10]
inactive and 24.5 µM (active): Potency [5] | Potency [12]
inactive: Potency [1] | max response [3] 6.31% and 1.24% | Potency [6] | Potency [9] | Potency [14] | Potency [15] | Potency [16] | Potency [18]

O=C1c2cccc(O)c2C(=O)c2c(O)cccc21
inactive: Potency [1] | Potency [2] | Potency [4] | Potency [5] | Potency [6] | Potency [7] | Potency [8] | Potency [9] | Potency [10] | Potency [11] | Potency [12] | Potency [13] | Potency [14] | Potency [17] | Potency [18]

S=C(NC1CCCCC1)NC1CCCCC1
active: Potency [15] 17 µM and 21.9 µM
inactive: Potency [1] | Potency [2] | Potency [19] | Potency [4] | Potency [6] | Potency [7] | Potency [8] | Potency [9] | Potency [10] | Potency [11] | Potency [12] | Potency [13] | Potency [14] | Potency [17] | Potency [18]

Oc1ccc(O)cc1
inactive: Potency [1] | Potency [2] | Potency [19] | Potency [4] | Potency [5] | Potency [6] | Potency [7] | Potency [8] | Potency [9] | Potency [10] | Potency [11] | Potency [12] | Potency [13] | Potency [14] | Potency [16] | Potency [17] | Potency [18]

O=C(/C=C/C=C/c1ccc2c(c1)OCO2)N1CCCCC1
inactive: Potency [1] | Potency [2] | Potency [4] | Potency [5] | Potency [6] | Potency [7] | Potency [9] | Potency [10] | Potency [11] | Potency [12] | Potency [13] | Potency [14] | Potency [17] | Potency [18]
active: Potency [3] 55.1 µM

OC1CCCCCCCCCCC1
active: Potency [5] 38.9 µM | Potency [7] 49.5 µM and 43.6 µM | Potency [8] 49.5 µM | Potency [12] 44.1 µM and 43.6 µM
inactive and 27.5 µM (active): Potency [11]
inactive and 43.6 µM (active): Potency [2] | Potency [10] | Potency [13]
inactive: Potency [1] | Potency [19] | max response [3] -5.96% and 2.11% | Potency [6] | Potency [9] | Potency [14] | Potency [15] | Potency [16] | Potency [18]
